Assay results as given in PubChem BioAssay (NCI).
The panel holds about 79,000 compounds, 15% with a hit somewhere; the sample as a whole holds those more often. Active and inactive are the calls of the source. No stated cut-off is given here; in the data, active means growth inhibition above about 70%; inactive means the rest.

test: NCI Yeast Anticancer Drug Screen. Data for the sgs1 strain (AID 173);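 further: 0% = growth of vehicle-only control cultures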; settings: S. cerevisiae sgs1 mutant, at 1.2 µM, stronger effect = higher value
Outline: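 Growth of a yeast strain bearing a defined genetic alteration is measured after compound treatment. Inhibition is expressed relative to vehicle-only controls.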

SMILES | growth inhibition
Cc1cccc2c(C(O)CBr)cc(-c3ccc(Cl)cc3)nc12 (configuration not stated) | -2% (inactive)
CC1=C(SCCO)C(=O)c2ccccc2C1=O | -2% (inactive)
CC(/C=C/c1ccc2c(c1)OCO2)[N+](=O)[O-] (configuration not stated) | 30% (inactive)
COC(=O)C1=C(C)NC(C)=C(C(=O)OCCCN2CCC(c3ccccc3)(c3ccccc3)CC2)C1c1cccc([N+](=O)[O-])c1 (configuration not stated) | -3% (inactive)
O=[N+]([O-])c1cc2no[n+]([O-])c2cc1N1CCCCC1 | 51% (inactive)
COC(=O)c1ccc(NCC2=CC(=O)C=CC2=O)cc1O | 3% (inactive)
CCCCCCCCNC(=O)C1=C(C)NC(C)=C(C(=O)NCCCCCCCC)C1 | 2% (inactive)
S=C(Nc1ccc(Cl)c(Cl)c1)SCc1ccc2c(c1)OCO2 | 6% (inactive)
O=S(=O)(CCCl)c1ccccc1Cl | -5% (inactive)
Nc1ccccc1CC(O)C(=O)O (configuration not stated) | -1% (inactive)
CN(C)c1ccc(Sc2ccc3nc(N)nc(N)c3c2)cc1 | 14% (inactive)
Cc1ccc(S(=O)(=O)Oc2cc(Cl)c(Cl)cc2Cl)cc1 | -19% (inactive)
Cc1cc(I)ccc1N | 19% (inactive)
CC(Br)C(=O)c1ccc2cc(Br)c3ccccc3c2c1 (configuration not stated) | 3% (inactive)
O=C(Nc1ccccc1)OCCc1ccc(Cl)c(Cl)c1 | -19% (inactive)
CC1(Cl)CC(O)C2(CC1Br)C1(C)OC1C1OC1(Br)C2(C)C (configuration not stated) | -25% (inactive)
Cc1cc(O)cc(O)c1N=Nc1ccc([N+](=O)[O-])cc1 | -3% (inactive)
CC1=NN(c2cccc(Cl)c2)C(=O)C1 | -27% (inactive)
C(CCSC1=NCCN1)CSC1=NCCN1 (tested in a mixture with another compound) | 11% (inactive)
CCCCCCCCCCC(=O)Cl | 18% (inactive)
COC1C=COC2(C)Oc3c(C)c(O)c4c(c3C2=O)/C(=N/C2CCC(O)OC2C)C=C(NC(=O)/C(C)=C\C(=O)C2CC2C(O)C(C)C(O)C(C)C(OC(C)=O)C1C)C4=O (configuration not stated) | 0% (inactive)
S=c1[nH]nc(Nc2ccc(Cl)cc2)s1 | -14% (inactive)
O=C1CSC(/C=C/c2ccccc2)N1c1ccc(-c2ccc(-n3c(-c4ccccc4)nc4ccccc4c3=O)cc2)cc1 (configuration not stated) | -2% (inactive)
O=C1C=CC(=O)N1c1ccc2c(c1)Cc1cc(NC(=O)C(F)(F)F)ccc1-2 | 18% (inactive)
Oc1ccc2ccccc2c1C(c1ccc(Cl)cc1)c1c(O)ccc2ccccc12 | -29% (inactive)
C[CH2][Sn]([CH2]C)([O]C(=O)C(OC(C)=O)c1ccccc1)[O]C(=O)C(OC(C)=O)c1ccccc1 (configuration not stated) | -1% (inactive)
Cc1ccc2ccc(O)cc2c1 | -24% (inactive)
